Bioassay records as filed in PubChem.
In the library only some 7.1% were active in any assay of this set; here they are far more common.
Marburg entry – inhibitors of Marburg virus binding or entry into cells | Marburg virus pseudotype entry/binding inhibition, cell-based | Potency, µM (top dose mostly 49.2 µM), inactives show at the highest dose activity change, negative = inhibition, actives largely listed as inhibitors | 6.5% of 18,000 active | AID 720532
Lassa entry – Lassa virus entry inhibition. Lassa virus pseudotyped entry inhibition, cell-based qHTS. Potency, µM (highest dose often 49.2 µM), inactives show top-dose activity change, negative = inhibition, hits mostly inhibitors. 4.1% of 18,000 active
* hit, by the source's call; ? = inconclusive; nt = not tested or not shown; ! = repeats disagree; [ ] = remark or other dose. The call rests on the fitted dose curve; tested in HEK293 cells. On the % scale 0 is the no-effect control and ±100 the full control effect; potency means the concentration at half of the fitted maximal effect.

SMILES | Marburg entry | Lassa entry
Cc1ncc(CO)c(CO)c1O | 28.2µM*! | -7.0%
C=C/C(=C/C(=O)C[C@H](C)C[C@@H](C)CC[C@H](O)[C@H](C)C(=O)C[C@@H](O)[C@H](C)[C@@H](C)OC(=O)C[C@@H](O)C1=C(C)C(=O)OC1=O)CC | 2.51µM* | 2µM*
Cc1cccc(CN2CCN([C@H]3C[S+](=O)([O-])N[C@H]3COCc3ccccc3)CC2)c1 | ? | 45.5%
CN(C)CCOC(c1ccccc1)c1ccccc1 (tested in a mixture with another compound) | -11.0% | -4.3%
O=C(Nc1cc(C(=O)Nc2ccc(S(=O)(=O)O)cc2S(=O)(=O)O)cc(C(=O)Nc2ccc(S(=O)(=O)O)cc2S(=O)(=O)O)c1)Nc1cc(C(=O)Nc2ccc(S(=O)(=O)O)cc2S(=O)(=O)O)cc(C(=O)Nc2ccc(S(=O)(=O)O)cc2S(=O)(=O)O)c1 | -22.5% | -5.1%
CC(=O)OC1CC(OC(C)=O)[C@]2(C)C(CC(OC(C)=O)[C@]3(C)C2CC[C@@]2(C)C(c4ccoc4)C[C@H]4O[C@]432)C1(C)C (stereo not given in full) | -21.9% | -1.6%
Cc1cccc2c(N=Nc3ccc(S(N)(=O)=O)cc3)c(O)[nH]c12 | -14.6% | 58.0%
COCCN1C(=O)NC(c2ccc(Br)cc2)C(C(C)=O)=C1C (stereo not given) | 63.1%[8.59 µM] | 2.2%[8.59 µM]
CCCCN(CC)CCOc1cccc2ccccc12 | 10µM* | ?
CNCCCCCCCCSc1nc(C(C)C)ccc1C(=O)c1cccs1 | 5.62µM* | ?
CC(C)=CCCC(C)=CCN1C(=O)[C@@]2(CC(C)=C[C@@H](COCc3ccccc3)O2)c2ccccc21 | 6.4%[8.59 µM] | -22.3%[8.59 µM]
N[C@H](C(=O)O)[C@@H](O)c1ccc(O)c(O)c1 | 1.25µM* | ?
Cc1cccc(CN2CCN([C@@H]3C[S+](=O)([O-])N[C@@H]3COCc3ccccc3)CC2)c1 | -18.3% | -9.7%
OC(CCN1CCCCC1)(c1ccccc1)c1ccccc1 | 8.91µM* | ?
Brc1c(Br)c(Br)c2[nH]cnc2c1Br | -22.0% | 8.6%
COC(=O)C1=C[C@H]([C@@H](C)[C@H](OC)c2ccccc2Br)[C@H]2[C@H]1c1ccccc1N2C | -15.6%[8.59 µM] | nt
C[C@@H]1C=CCC(=O)N2[C@H](CC(=O)N[C@@H]1c1ccccc1)C[C@@H](C)[C@@H]2c1ccccc1 | -24.0%[8.59 µM] | -22.1%[8.59 µM]
CCCOC(C(=O)OC1CCN(C)CC1)(c1ccccc1)c1ccccc1 | 6.31µM* | 15.8µM*
COC(=O)c1c(C)cc(OC(=O)c2c(C)cc(O)c(C=O)c2O)c(C)c1O | ? | 7.94µM*
CNC(=O)c1cncc(C=Cc2ccccc2Cl)c1 | 14.8% | 61.3%
CN(C)CCOC(c1ccccc1)c1ccccc1 | 28.2µM*! | ?
Clc1ccc(Cn2c(CN3CCCC3)nc3ccccc32)cc1 | -18.5%[17.8 µM] | 3.7%[17.8 µM]
CC(C)(C)c1ccc(C(=O)CCCN2CCC(OC(c3ccccc3)c3ccccc3)CC2)cc1 | -67.5% | 8.91µM*
Cc1c(C(=O)N(C)C2CCCCC2)sc2nc3ccc(N)cc3n12 | 22.4µM* | ?
Cc1cccc(CN2CCN(C(c3ccccc3)c3ccc(Cl)cc3)CC2)c1 (stereo not given) | 7.08µM* | ?
SMILES | Marburg entry | Lassa entry
CC=C(C)C(=O)O[C@H]1C(C)=C2[C@@H]3OC(=O)[C@@](C)(O)[C@@]3(O)[C@@H](OC(=O)CCC)C[C@](C)(OC(C)=O)[C@@H]2[C@@H]1OC(=O)CCCCCCC | 39.8µM* | 39.8µM*
CO/N=C(\C(=O)N[C@@H]1C(=O)N2C(C(=O)O)=C(CSc3nnnn3C)CS[C@H]12)c1csc(N)n1 | 24.6% | -1.7%
CO[C@H](c1ccccc1Br)[C@H](C)C=CCCO | ? | -12.5%[8.59 µM]
O=c1cc(-c2cccc(O)c2)oc2ccc(O)cc12 | 77.1% | ?
O=C(C=Cc1ccccc1)Nc1cccc(C(=O)NCCCc2ccccc2)c1 | 29.8% | 49.3%
COC(=O)C1=C(C)N(Cc2ccccc2)C(=NCCc2cccnc2)NC1c1ccccc1 (stereo not given) | -11.4%[8.59 µM] | 6.4%[8.59 µM]
CC(CN(C)C)CN1c2ccccc2Sc2ccccc21 (stereo not given) | 11.2µM* | ?
CCN1C(=NCc2cccc(C(F)(F)F)c2)NC(c2cccc(C(F)(F)F)c2)C(C(=O)OC)=C1C (stereo not given) | -17.4%[8.59 µM] | -32.4%[8.59 µM]
COC(=O)C1=C(C(=O)OC)[C@@H]2Nc3ccccc3[C@@]23C[C@@H](C(=O)OC)N(C(=O)NC(C)(C)C)C3=N1 | 1.5%[8.59 µM] | 5.4%[8.59 µM]
CCc1nc(CN2CCOc3ccc(C(O)C4CCCCC4)cc3C2)c(C)[nH]1 (stereo not given) | 12.6µM* | ?
CN(C)CCCOc1nn(Cc2ccccc2)c2ccccc12 | ? | -21.8%[17.8 µM]
CCOC(=O)CN1C(=O)[C@]2(OCCC=C[C@@H]2C)c2cc(OC)ccc21 | 12.7%[8.59 µM] | -2.3%[8.59 µM]
COc1c(C2=CC(=O)N(C)C2=O)c2c(n1C)C(=O)c1ccccc1C2=O | 20µM* | -24.2%
CCC[CH2][Sn][CH2]C=C[C@@H]1C[C@@H](CCOCc2ccc(OC)cc2)OP(=O)(O)O1 | -3.5% | 32.3%
OC[C@H]1O[C@@H](n2cnc3c(NC4CCCC4)nc(Cl)nc32)[C@H](O)[C@@H]1O | 12.7% | -16.6%
COc1cc(CCN)ccc1O | 1.5% | -1.4%
CCN(CC)CCCN=C1NC(c2cccc(F)c2)C(C(=O)OC)=C(C)N1Cc1ccccc1 (stereo not given) | ? | -25.9%[8.59 µM]
C=C[C@H]1C[C@H]2C=C(C)COP(=O)(O2)O1 | -5.0% | 39.5%
Cc1ccc(NC(=O)c2ccoc2)cc1-c1ccc(C(=O)NCC2CC2)cc1 | 0.1% | ?
N#Cc1ccc(OCc2cn(CC(=O)c3ccc(O)cc3)nn2)cc1 | 13.6% | -15.1%
O=C(O)/C=C\C(=O)O | -13.5% | -3.7%
CCC(=O)O[C@H]1[C@H](O[C@@H]2[C@@H](C)[C@H](O[C@H]3C[C@@](C)(OC)[C@@H](O)[C@H](C)O3)[C@@H](C)C(=O)O[C@H](CC)[C@@](C)(O)[C@H](O)[C@@H](C)C(=O)[C@H](C)C[C@@]2(C)O)O[C@H](C)C[C@@H]1N(C)C | 10µM* | 25.1µM*
NS(=O)(=O)c1ccc(Nc2ncc(-c3ccccc3)o2)cc1 | 9.7% | -19.2%
OC(c1ccc2c(c1)CN(Cc1cccc3nccnc13)CCO2)C1CCCCC1 (stereo not given) | -6.6% | -1.1%
CC(CCN1CCCCc2nc(C)c(C)cc21)=NOC[C@@H](O)[C@H]1O[C@@H]2OC(C)(C)O[C@H]2[C@@H]1O | 18.5%[8.59 µM] | nt
CC(=O)O[C@H]1C[C@@H]2CC[C@@H]3[C@H](CC[C@@]4(C)[C@H]3C[C@H]([N+]3(C)CCCCC3)[C@@H]4OC(C)=O)[C@@]2(C)C[C@@H]1N1CCCCC1 | 26.2% | 2.1%
C[C@@H]1CC[C@H]2C(=O)N(Cc3ccccc3)C[C@H](O)CN2[C@H]1c1ccc(Br)cc1 | -24.2%[8.59 µM] | 3.4%[8.59 µM]
C=C(C)CCN1C(=O)NC(c2cccc(C(F)(F)F)c2)C(C(=O)OC)=C1C (stereo not given) | -18.9%[8.59 µM] | -9.9%[8.59 µM]
CC(CN(C)C)CN1c2ccccc2Sc2ccc(C(F)(F)F)cc21 (stereo not given) | 10µM* | 31.6µM*
O[C@H]1[C@H]2c3cc4c(cc3CN3CCC(=C[C@@H]1O)[C@H]23)OCO4 | 1.4% | 17.5%
